Data on twelve compounds can be found in PubChem BioAssay.

The structures appear in SMILES notation. “And” between values parts separate entries of the source, which are not always exact repeats. Identical values can stand only once. Inconclusive results are not listed. More than one record can exist for a structure, and the calls need not agree. The source made the active and inactive calls.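 How the source made its calls, unless noted: active means mean z-score across replicates of 1.96 or higher in either the MELAS or the Rieske mutant cell line; inactive means the rest.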

Experiment [1] is described as follows: viability loss with induced miR-34 in A549 – imaging, A549 dox-inducible miR-34, nuclei and caspase counts, primary screen (AID 1347080;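 active means compounds whose cell count with miR-34 switched on is under 0.7 times the count with it off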). The following applies: A549 miR-34 inducible, Hoechst nuclei count, 48 h.
Experiment [2] can be described thus: MELAS cybrid and Rieske KO viability enhancers – cell-based, MELAS cybrids, Rieske KO mouse fibroblasts, CellTiter-Glo, primary screen (AID 1508586).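 Further: z relative to plate mean and SD of compound and empty wells.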 The following applies: low glucose. Background: In ATP-based viability assays light output follows the ATP content of the culture.
Experiment [3] in a line: galactose survival enhancers in mitochondrial complex I cybrids – cell-based, galactose medium, ATP luminescence, primary screen (AID 1645843;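 active means z-score of at least 1.8 in each of two replicates, scored against plate mean and spread of sample wells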;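 further: positive z means more ATP and so rescue of galactose-driven cybrid death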). The following applies: complex I mutant cybrid cells, 72 h, stronger effect = higher value.
Experiment [4] can be described thus: P. berghei load reduction in hepatocytes – cell-based, HepG2, luciferase luminescence, HepG2 viability, primary screen (AID 624349; in the data active means parasite load remaining mostly below about 12%, no sharp cut-off; inactive means mostly above about 10%;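 further: 100% = mean of DMSO negative control wells on the same plate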). The following applies: P. berghei liver stage in HepG2, luciferase luminescence, concentration not given here; parasite load remaining: stronger effect = lower value; viability: measured here: HepG2 viability without parasites.
Experiment [5] concerns the target ATP-dependent translocase ABCB1 (Homo sapiens) (UniProt P08183). Briefly: P-glycoprotein substrate transport blockade – cell-based (AID 377; in the data active means fluorescence slope change above about 50%). The following applies: MDR1-expressing cells, fluorescent substrate accumulation slope; stronger effect = higher value; concentration not given here.
Where [6] appears, read: stronger effect = lower value, cell number ratio, induced over uninduced.
Where [7] appears, read: measured here: relative caspase fold change +Dox/-Dox.
Where [8] appears, read: measured here: total cells with miR-34 induction, stronger effect = lower value.
Where [9] appears, read: measured here: total cells without miR-34 induction.
The mark [10] stands for this setting: MELAS cybrid survival, CellTiter-Glo 48 h, stronger effect = higher value.
Setting [11] is: Rieske KO mouse fibroblast survival, CellTiter-Glo 72 h.

ATP-dependent translocase ABCB1 (Homo sapiens), sequence (P08183 whole entry, looked up): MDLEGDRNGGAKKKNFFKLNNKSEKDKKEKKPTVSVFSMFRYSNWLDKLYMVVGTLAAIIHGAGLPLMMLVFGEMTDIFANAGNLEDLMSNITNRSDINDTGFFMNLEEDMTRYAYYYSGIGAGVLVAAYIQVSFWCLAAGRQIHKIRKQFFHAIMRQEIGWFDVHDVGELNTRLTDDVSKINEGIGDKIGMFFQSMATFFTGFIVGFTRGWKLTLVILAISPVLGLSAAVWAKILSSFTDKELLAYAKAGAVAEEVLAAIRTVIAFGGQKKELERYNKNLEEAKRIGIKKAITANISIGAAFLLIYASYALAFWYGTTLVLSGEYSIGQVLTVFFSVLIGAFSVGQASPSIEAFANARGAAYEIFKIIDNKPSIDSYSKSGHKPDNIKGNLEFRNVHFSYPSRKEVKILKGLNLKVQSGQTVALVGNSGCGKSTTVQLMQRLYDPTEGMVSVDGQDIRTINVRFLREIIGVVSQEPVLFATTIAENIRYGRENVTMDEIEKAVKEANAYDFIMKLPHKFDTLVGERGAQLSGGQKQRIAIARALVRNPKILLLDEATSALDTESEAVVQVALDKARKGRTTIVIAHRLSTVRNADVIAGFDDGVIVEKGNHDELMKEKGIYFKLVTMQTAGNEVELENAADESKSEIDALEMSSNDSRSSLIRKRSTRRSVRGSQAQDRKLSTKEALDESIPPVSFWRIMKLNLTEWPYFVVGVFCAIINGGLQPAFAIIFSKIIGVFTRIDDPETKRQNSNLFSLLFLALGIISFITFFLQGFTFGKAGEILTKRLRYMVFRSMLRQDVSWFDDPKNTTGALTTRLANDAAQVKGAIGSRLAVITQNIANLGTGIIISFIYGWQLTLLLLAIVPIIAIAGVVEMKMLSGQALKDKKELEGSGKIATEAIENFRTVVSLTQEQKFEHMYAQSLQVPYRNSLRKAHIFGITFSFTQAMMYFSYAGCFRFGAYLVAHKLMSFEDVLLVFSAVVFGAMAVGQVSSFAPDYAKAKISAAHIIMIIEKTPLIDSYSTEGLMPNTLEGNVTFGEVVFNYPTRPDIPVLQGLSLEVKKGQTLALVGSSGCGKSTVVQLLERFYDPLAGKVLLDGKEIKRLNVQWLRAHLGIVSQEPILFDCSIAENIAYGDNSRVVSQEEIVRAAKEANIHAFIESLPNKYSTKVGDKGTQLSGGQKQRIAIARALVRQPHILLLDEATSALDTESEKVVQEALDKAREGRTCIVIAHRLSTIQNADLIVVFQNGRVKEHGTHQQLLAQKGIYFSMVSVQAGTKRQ

For the compound `COc1ncccc1-c1cnn(CC(=O)Nc2cc(-c3ccccn3)nn2C)c1`, the fold change in experiment [1] (setting [6]) is 0.961 (inactive); in experiment [1] (setting [7]), 0.557. In addition, the cell count came out at 9520 in experiment [1] (setting [8]) and 9900 in experiment [1] (setting [9]). The results for the z-score in experiment [2] (setting [10]), in experiment [2] (setting [11]) and in experiment [3] were -0.417 (inactive), 0.201 and -0.56 (inactive), respectively.
Consider `Cc1cc(C(=O)N2CCc3[nH]nc(COc4ccccc4)c3C2)c(C)o1`, for which the fold change in experiment [1] (setting [6]) is 0.899 (inactive); in experiment [1] (setting [7]), 1.21. Also, the cell count stood at 8460 in experiment [1] (setting [8]) and 9410 in experiment [1] (setting [9]). The z-score in experiment [2] (setting [10]) was -0.0896 (inactive); in experiment [2] (setting [11]) it was -0.219; in experiment [3] it was -0.42 (inactive).
On to `C=CCn1cc(-c2nc3c([nH]2)c(-c2cccnc2)nn3C)c(C)n1`, for which the fold change in experiment [1] (setting [6]) was 0.874 (inactive); in experiment [1] (setting [7]) it was 0.787. Besides, the cell count turned out to be 8680 in experiment [1] (setting [8]) and 9940 in experiment [1] (setting [9]). Besides, the z-score in experiment [2] (setting [10]) was -1.29; in experiment [2] (setting [11]) it was 2.45; in experiment [3] it was -0.47 (inactive).
The term viability denotes a read-out of living cells in per cent, often relative to untreated cells. Turning to `Nc1nc(=O)n([C@@H]2CS[C@H](CO)O2)cc1F`, the parasite load remaining in experiment [4] was 56.6% (inactive). In addition, the viability in experiment [4] stood at 160%. In addition, the fold change in experiment [1] (setting [6]) is 0.911 (inactive); in experiment [1] (setting [7]), 1.49. The cell count turned out to be 10100 in experiment [1] (setting [8]) and 11100 in experiment [1] (setting [9]). The z-score is 0.34 (inactive) and -0.461 (inactive) in experiment [2] (setting [10]); -0.0583 and -0.327 in experiment [2] (setting [11]); 0.88 (inactive) in experiment [3].
`N.N.O=C(O)CO.[Pt]`: in experiment [4], the parasite load remaining is 50.4% (inactive). Further, the viability in experiment [4] came to 108%. Besides, the fold change was 0.961 (inactive) in experiment [1] (setting [6]) and 1.22 in experiment [1] (setting [7]). The cell count in experiment [1] (setting [8]) amounted to 10100; in experiment [1] (setting [9]) it was 10500. Further, the z-score in experiment [2] (setting [10]) is -0.923 (inactive); in experiment [2] (setting [11]), -1.2; in experiment [3] it was 0.195 (inactive).
Consider `CCC(=O)OC(OP(=O)(CCCCc1ccccc1)CC(=O)N1C[C@H](C2CCCCC2)C[C@H]1C(=O)O)C(C)C` (stereo partly drawn), for which the parasite load remaining in experiment [4] was 49.8% (inactive). Also, the viability in experiment [4] was found to be 108%. For the same compound, the fold change was 0.948 (inactive) in experiment [1] (setting [6]) and 2.49 in experiment [1] (setting [7]). Besides, the values for the cell count in experiment [1] (setting [8]) and in experiment [1] (setting [9]) were 10100 and 10700, respectively. Besides, the z-score was 0.354 (inactive) and -0.69 (inactive) in experiment [2] (setting [10]); -0.176 and -1.17 in experiment [2] (setting [11]); 0.59 (inactive) in experiment [3].
On to `CC1/C=C/C=C/CC/C=C/C=C/C=C/C=C/C(O[C@@H]2O[C@H](C)[C@@H](O)[C@H](N)[C@@H]2O)CC(O)C(C(=O)O)C(O)CC(=O)CC(O)C(O)CCC(O)CC(O)CC(O)CC(=O)OC(C)C(C)C1O` (stereo partly drawn), for which the parasite load remaining in experiment [4] is 90.8% (inactive) and 24.4% (inactive). Moreover, the viability in experiment [4] was 111% and 90.5%. For the same compound, the fold change in experiment [1] (setting [6]) was 0.86 (inactive) and 0.844 (inactive); in experiment [1] (setting [7]), 1.56 and 1.28. Besides, the cell count in experiment [1] (setting [8]) was 9420 and 8760; in experiment [1] (setting [9]) it was 11000 and 10400. Besides, the z-score in experiment [2] (setting [10]) is 2.26 (active) and 0.353 (inactive); in experiment [2] (setting [11]) it was 0.0499 and 0.288; in experiment [3], 0.5 (inactive).
For the compound `CC1(C)C[C@H]1C(=O)N/C(=C\CCCCSC[C@@H](N)C(=O)O)C(=O)O`, the parasite load remaining in experiment [4] was 23.2% (inactive). Further, the viability in experiment [4] came out at 65%. The values for the fold change in experiment [1] (setting [6]) and in experiment [1] (setting [7]) were 0.879 (inactive) and 0.978, respectively. Also, the cell count amounted to 9660 in experiment [1] (setting [8]) and 11000 in experiment [1] (setting [9]). Further, the z-score was 0.461 (inactive) in experiment [2] (setting [10]), 1.05 in experiment [2] (setting [11]) and 0.565 (inactive) in experiment [3].
`CN1[C@@H](C[C@H](O)c2ccccc2)CCC[C@H]1CC(=O)c1ccccc1`: the fluorescence slope change in experiment [5] was 26.3% (inactive). Further, the parasite load remaining in experiment [4] is 53.1% (inactive). Also, the viability in experiment [4] was found to be 128%. Also, the values for the fold change in experiment [1] (setting [6]) and in experiment [1] (setting [7]) were 0.934 (inactive) and 1.15, respectively. For the same compound, the cell count is 9500 in experiment [1] (setting [8]) and 10200 in experiment [1] (setting [9]). The z-score in experiment [2] (setting [10]) is -0.675 (inactive); in experiment [2] (setting [11]), -0.32; in experiment [3], 0.205 (inactive).
With `CC#CCC(C)[C@H](O)/C=C/[C@@H]1[C@H]2C/C(=C/CCCC(=O)O)C[C@H]2C[C@H]1O` (stereo partly drawn), in experiment [4], the parasite load remaining is 12.8% (inactive). For the same compound, the viability in experiment [4] was 77.5%. Also, the fold change in experiment [1] (setting [6]) is 0.876 (inactive); in experiment [1] (setting [7]), 1.59. The cell count in experiment [1] (setting [8]) is 8850; in experiment [1] (setting [9]) it was 10100. The z-score is -0.239 (inactive) in experiment [2] (setting [10]), -0.923 in experiment [2] (setting [11]) and 0.275 (inactive) in experiment [3].
As to `O=C(OC1CC2CC3C[C@@H](C1)N2CC3=O)c1c[nH]c2ccccc12` (stereo partly drawn), the parasite load remaining in experiment [4] was 57.9% (inactive). The viability in experiment [4] worked out at 134%. Also, the fold change in experiment [1] (setting [6]) was 0.838 (inactive); in experiment [1] (setting [7]) it was 1.48. Besides, the results for the cell count in experiment [1] (setting [8]) and in experiment [1] (setting [9]) were 8850 and 10600, respectively. The z-score in experiment [2] (setting [10]) was -0.0411 (inactive); in experiment [2] (setting [11]) it was -0.329; in experiment [3] it was 1.09 (inactive).
Regarding `C[N+](C)(C)[C@@H](Cc1c[nH]c(=S)[nH]1)C(=O)[O-]`, the parasite load remaining in experiment [4] is 52.4% (inactive). In experiment [4], the viability is 234%. The fold change in experiment [1] (setting [6]) was 0.872 (inactive); in experiment [1] (setting [7]), 1.27. The cell count in experiment [1] (setting [8]) was determined as 9810; in experiment [1] (setting [9]) it was 11300. In addition, the z-score is -0.462 (inactive) in experiment [2] (setting [10]), -0.623 in experiment [2] (setting [11]) and 0.805 (inactive) in experiment [3].
